Bioassay records: PubChem, Broad Institute
Only some compounds are listed: those with a hit (about 2.2% of all), similar ones and a draw of the others.
PvdQ acylase – blocks Pseudomonas aeruginosa PvdQ acylase activity. purified PvdQ acylase, fluorescence plate reader. inhibition, % at 10 µM. 0.063% of 340,000 active; in the data active = inhibition above about 30%, passing the limit was not always enough; inconclusive = no clear call, values can overlap the other calls;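 also: 0% = vehicle neutral wells and 100% = reference inhibitor wells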
C2C12 statin – suppressors of simvastatin-induced myotoxicity in C2C12 myotubes; ATP luminescence, 48 h; scaled: DMSO 0, geranylgeraniol control 100; rescue of ATP level, % at 7.49 µM; 0.78% of 330,000 active; AID 602340;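 active = mean ATP rescue above about 67%, or every replicate alone reaching that limit, limit read from the data, passing the limit was not always enough; inconclusive = no clear call, values can overlap the other calls; inactive = mean under the limit and some replicate under it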;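 also: myotubes were challenged with 10 µM simvastatin during compound exposure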
DENV2 CPE rescue – DENV2-induced cell death inhibition. DENV2-infected cells, cytopathic effect rescue, plate reader. CPE inhibition, % at 9.99 µM. 1.7% of 350,000 active. AID 651640; in the data active = CPE inhibition above about 20%, passing the limit was not always enough; inconclusive = no clear call, values can overlap the other calls; tested in BHK-21 cells;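 also: 0% = median of neutral control wells and 100% = median of positive control wells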
PGC1a acetyl inh – PGC1a acetylation modulation, inhibitor mode; U2OS PGC1a acetylation, AlphaScreen anti-acetyl-lysine; with virally co-expressed GCN5 acetyltransferase; inhibition, % at 15.6 µM; 0.17% of 350,000 active;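 active = every replicate shows inhibition of at least 40%; inconclusive = mean inhibition at least 40% but some replicate below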;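 also: 0% = neutral control wells and 100% = positive control wells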
miR-122 sensor – miR-122 inhibition in Huh7 cells. Huh7 miR-122 Renilla luciferase sensor, 48 h; neutral wells = 0, positive control = 100. activation (reporter increase), % at 12.5 µM. 0.3% of 340,000 active;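 active = mean replicate activation score at least 90 and every replicate individually at or above 90; inconclusive = only one of the two criteria met; inactive = neither criterion met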;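 also: higher luciferase means less miR-122 activity so hits act as miR-122 inhibitors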
* hit, by the source's call; ? = inconclusive; nt = no result given; + = active, no number; ! = not active in a repeat; [ ] = dose if it differs, or a comment.

SMILES	PvdQ acylase	C2C12 statin	DENV2 CPE rescue	PGC1a acetyl inh	miR-122 sensor
O=C(Cc1cccc(NC(=O)C2CCCN(C(=O)C3CCCC3)C2)c1)Nc1ccc(C(=O)N2CCOCC2)cc1 (stereo not given)	-4	6	27*	nt	nt
COc1ccc(N2C(=O)CSC23C(=O)Nc2ccccc23)cc1 (stereo not given)	-25	110*	nt	-7	-15
O=C(C[C@@H]1C=C[C@H](NC(=O)C2CCOCC2)[C@H](CO)O1)Nc1ccccc1	nt	nt	3	1	nt
O=C(NC1CCCc2ccccc21)c1ccc(=O)[nH]c1 (stereo not given)	8	2	nt	10	3
O=C(CN1CCN(c2ccccn2)CC1)Nc1ccccc1	-7	4	nt	-2	-11
CCC1=NN(C(=O)c2ccccc2O)C(O)(c2ccccc2)C1 (stereo not given)	-8	0	-11	nt	+
O=C(C[C@@H]1CC[C@@H]2[C@H](COC[C@@H](O)CN2C(=O)c2cccnc2)O1)NCc1ccccc1	nt	1	-10	0	4[16.7 µM]
CNC[C@@H]1Oc2ncc(-c3cccc(C(=O)N(C)C)c3)cc2C(=O)N([C@@H](C)CO)C[C@H]1C	nt	5	?	4	-4[16.7 µM]
CCOc1ccc(NS(=O)(=O)c2cc(NC(=O)C3CC3)ccc2C)cc1Br	4	-4	13	-4	140*
Cc1cc(C)c(S(=O)(=O)NCc2ccccn2)cc1C	5	-10	-2	nt	101*
C[C@H]1CN([C@@H](C)CO)C(=O)c2cc(NS(C)(=O)=O)ccc2O[C@@H]1CN(C)CC1CCCCC1	nt	7	3	-11	3[16.7 µM]
CC(C)c1cn(CC[C@H]2CC[C@H](NC(=O)C3CC3)[C@H](CO)O2)nn1	nt	8	62*	-7	nt
COc1cc(CN(C)CC2CCCN(CCc3ccccc3F)C2)cc(Cl)c1OC (stereo not given)	-1	-12	2	2	-6
COc1ccccc1C(=O)NCCC(=O)N1CCN(C(C)=O)CC1	3	nt	50*	4	-9
CNC(=O)C[C@H]1CC[C@@H]2[C@@H](COc3ccc(NC(=O)c4ccccc4Cl)cc3C(=O)N2C)O1	nt	24	31*	-5	0[16.7 µM]
O=C(C[C@@H]1CC[C@H]2[C@@H](COC[C@H](O)CN2S(=O)(=O)c2cccc(F)c2)O1)NCCCN1CCOCC1	nt	0	-15	-4	5[16.7 µM]
O=c1c2ccccc2c2ccccc2c(=O)n1Cc1ccco1	-10	13	nt	-6	1
COc1ccc2c3c([nH]c2c1)[C@H](CO)N(C(=O)Nc1ccc(F)cc1)CC31CCN(C(=O)Nc2ccccc2)CC1	nt	nt	21*	-8	nt
C/C=C/c1ccc([C@H]2[C@@H](CNS(C)(=O)=O)N(CC3CCCC3)[C@H]2CO)cc1	nt	15	51*	-11	0[16.7 µM]
C[C@@H]1CN([C@H](C)CO)C(=O)c2cc(NC(=O)CCC(F)(F)F)ccc2O[C@@H]1CN(C)Cc1ccccc1	nt	-17	1	-1	-6[16.7 µM]
O=C(Cc1cccc(NC(=O)C2CCCN(C(=O)C3CCCC3)C2)c1)Nc1cccc(C(=O)N2CCOCC2)c1 (stereo not given)	-20	2	3	-5	0
COc1cccc(-c2ccc([C@H]3[C@H](CO)N4C(=O)CN(C(=O)C5CCCCC5)C[C@@H]34)cc2)c1	nt	nt	-7	-3	nt
COc1ccc(Nc2ncnc3ccccc23)cc1	-12	nt	nt	15	2
CC1(C)OC2CCN3C(C(O)COS3(=O)=O)C2O1 (stereo not given)	3	-2	131*	13	-2
Oc1cc2c(cc1O)C(c1ccccc1)CNCC2 (stereo not given)	-11	0	52*	9	-1
SMILES	PvdQ acylase	C2C12 statin	DENV2 CPE rescue	PGC1a acetyl inh	miR-122 sensor
Cc1ccc(NS(=O)(=O)c2cc(C(=O)NCCSc3ccc(C)cc3)ccc2C)cc1	-10	24	nt	-28	115*
COc1ccccc1CNC(=O)C(=O)Nc1ccc(C(=O)N2CCC(C)CC2)cc1	-13	-10	65*	3	0
COc1ccccc1NC(=O)c1ccc2nc(-c3ccccc3)c(-c3ccccc3)nc2c1	-6	84*	nt	-8	-9
C[C@H]1CN([C@@H](C)CO)C(=O)c2cc(NC(=O)Cc3ccccc3)ccc2O[C@@H]1CN(C)S(=O)(=O)c1cccs1	nt	98*	-12	-5	0[16.7 µM]
COc1ccc(S(=O)(=O)Nc2ccc3c(c2)C(=O)N([C@H](C)CO)C[C@H](C)[C@@H](CN(C)C(=O)Nc2cccc4ccccc24)O3)cc1	nt	30	-10	3	-27[16.7 µM]
CCn1cc(/C=C(\NC(=O)c2ccccc2OC)C(=O)NCCN2CCOCC2)c2ccccc21	nt	-4	22*	nt	0
Cc1cc(C(=O)Nc2cccc3c2O[C@H](CN(C)Cc2ccc(C(=O)O)cc2)[C@H](C)CN([C@H](C)CO)C3=O)n(C)n1	nt	-1	46*	7	0[16.7 µM]
Cc1ccc(S(=O)(=O)N2[C@@H]3CNC[C@H]2C3c2ccc(-c3cccc(C)c3)cc2)cc1 (stereo not given in full)	nt	nt	-16	-17	nt
Cc1c(C(=O)Nc2ccc(OCc3ccccc3)cc2)cccc1[N+](=O)[O-]	-18	?	nt	-9	6
Cc1ccc(S(=O)(=O)N[C@@H]2CC[C@@H](CCNC(=O)C3CC3)O[C@H]2CO)cc1	nt	2	-4	-5	nt
CO[C@@H]1CN(C)C(=O)c2ccc(NC(=O)c3cc(C)on3)cc2OC[C@H](C)N(C)C[C@H]1C	nt	9	0	-3	nt
CCc1c(C(=O)NC2CCCCC2)[nH]c(C)c1C(C)=O	-10	0	nt	93*	212*
COc1cc(OC)cc(C(=O)N2CCN(C(=O)c3cccs3)CC2)c1	-2	0	-1	nt	nt
COc1ccc(-c2ccc(C3[C@@H]4CN(S(=O)(=O)c5ccccc5C)C[C@H]3N4)cc2)cc1 (stereo not given in full)	nt	nt	31*!	2	nt
CCN1C(=O)N[C@@H](CCc2ccccc2)[C@H](C(=O)OC)[C@H]1C	-8	2	-1	nt	nt
C[C@H]1CN([C@@H](C)CO)C(=O)c2cc(C#CCN(C)C)cnc2O[C@H]1CN(C)Cc1ccc(F)cc1	nt	-6	32*	-7	5[16.7 µM]
C[C@H]1CN([C@@H](C)CO)C(=O)c2cc(NC(=O)C3CCCCC3)ccc2O[C@H]1CN(C)Cc1ccc2c(c1)OCO2	nt	16	1	3	-5[16.7 µM]
CCOC(=O)C1=CCN(S(=O)(=O)c2ccc(Cl)cc2)C1c1cccc(Cl)c1 (stereo not given)	nt	nt	-1	nt	nt
CCCC(=O)N(Cc1cc(=O)[nH]c2ccccc12)c1cccc(C)c1	7	-4	29*	7	-5
C=CCSc1nnc(CSc2nc3sc4c(c3c(=O)[nH]2)CCCC4)n1-c1ccccc1	-6	120*	nt	-5	4
COc1ccc(S(=O)(=O)Nc2ccc3c(c2)CC(=O)N([C@@H](C)CO)C[C@H](C)[C@H](CN(C)C(=O)Nc2ccc4c(c2)OCO4)O3)cc1	nt	-5	-12	0	12[16.7 µM]
